# In PubChem BioAssay (NCI):
# Values joined by “and” are separate entries in the source; they are usually repeats but may differ in a detail not shown here. Identical values can stand only once. This is part of a sample that, as a whole, favours compounds with a hit. Of some 79,000 tested, about 15% had one in any assay. Where a structure was tested more than once in an assay, its records may differ in their call. Active and inactive are the calls of the source. No stated cut-off is given here; in the data, active means growth inhibition above about 70%; inactive means the rest.
# Experiment: NCI Yeast Anticancer Drug Screen. Data for the sgs1 mgt1 strain (AID 161);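 further: 0% = growth of cultures given vehicle only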
# Conditions: S. cerevisiae sgs1 mgt1 strain, at 50.0 µM (retest, dose inferred, filed as 5.0), stronger effect = higher value
# Procedure, shortened: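 Genetically altered yeast, compound exposure, growth inhibition relative to vehicle.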
row,SMILES,growth inhibition
1,COc1ccc(/C=C2\CCc3ccccc3C2=O)cc1OC,68% (inactive)
2,CC(C)c1ccc(O)c(=O)cc1,42% (inactive) and 31% (inactive) and 1% (inactive)
3,O=Cc1ccccc1B(O)O,95% (active)
4,OCC(O)C(O)C(O)C(O)c1nc2ccccc2[nH]1 (stereo not given),1% (inactive) and -14% (inactive)
5,CC(=O)CC[N+](C)(C)C,51% (inactive)
6,O=C(O)[C@H]1[C@@H](C2CCCCC2)O[C@@H](C2CCCCC2)O[C@H]1C(F)(F)F,12% (inactive)
7,CN(NC(=O)/C(=C/C=C/c1ccccc1)NC(=O)c1ccccc1)C1=C(Cl)C(=O)[N+](c2ccccc2)=CC1,8% (inactive)
8,CCCCOc1ccc(Nc2c3ccccc3nc3ccccc23)cc1,94% (active)
9,N#C/C(=C1C=C/C(=N\O)C(Cl)=C\1)c1ccccc1,85% (active)
10,COc1cccc2c1C(=O)c1c(O)c3c(c(O)c1C2=O)CC(O)(C(=O)CO)CC3OC1CC(N)C(O)C(C)O1 (stereo not given),0% (inactive) and 4% (inactive) and 71% (active)
11,COc1ccc(C(=O)OCCc2ccccc2)cc1,32% (inactive)
12,Cc1c2ccncc2c(C)c2c1oc1ccccc12,93% (active)
13,CCCC#CCOC(=O)c1cc([N+](=O)[O-])cc([N+](=O)[O-])c1,100% (active)
14,Nc1nc(Nc2ccccc2)nc(Nc2ccccc2)n1,66% (inactive)
15,COc1ccc(/C=C2\S/C(=N/Nc3nc(-c4ccccc4)cs3)NC2=O)cc1OC,90% (active)
16,CCCCCCCCCCCC[N+](C)(C)Cc1ccccc1 (tested in a mixture with another compound),100% (active) and 99% (active)
17,CC(O)CN1C(=O)c2cccc3cc([N+](=O)[O-])cc(c23)C1=O (stereo not given),15% (inactive)
18,Cc1cc(SC#N)ccc1O,92% (active) and 77% (active) and 63% (inactive)

row,SMILES,growth inhibition
1,Cn1c(COc2ccc(/C=N/NC(=O)CCC(=O)N/N=C/c3ccc(OCc4c[n+]5ccccc5n4C)cc3)cc2)c[n+]2ccccc12,47% (inactive)
2,COC1=C(N=[N+]=[N-])C(=O)c2ncccc2C1=O,93% (active)
3,CCN(CC)c1ccc(N=Nc2cc(S(=O)(=O)O)ccc2O)c(O)c1,-3% (inactive)
4,O=C1C(C(O)(C(F)(F)F)C(F)(F)F)CCC1C(O)(C(F)(F)F)C(F)(F)F (stereo not given),54% (inactive)
5,COc1nc(N)c(N=CC(OC(C)=O)C(OC(C)=O)C(COC(C)=O)OC(C)=O)c(=O)n1C (stereo not given),13% (inactive) and -2% (inactive) and -3% (inactive)
6,CN(C)CCNC(=O)c1cccc2nc3c(ccc4ccccc43)nc12,37% (inactive)
7,O=S(=O)(CCC[C@H]1[C@@H](CCOCc2ccccc2)C2CCCN1O2)c1ccccc1 (stereo not given in full),20% (inactive)
8,CCC(C)/C(C)=N/NC(N)=O (stereo not given),48% (inactive)
9,Nc1c([N+](=O)[O-])cc2c3c(cccc13)CC2,54% (inactive)
10,CC1=Cc2ccc(C)cc2C(=O)C1=O,99% (active)
11,C=Cc1c(C)c(O)cc2c1-c1ccc(O)c(C)c1CC2,93% (active)
12,NCC(O)CSCc1ccc(Cl)cc1 (stereo not given),25% (inactive)
13,C[n+]1c(-c2ccc(NC(=O)c3ccc(C(=O)Nc4ccc(-c5cn6ccccc6[n+]5C)cc4)cc3)cc2)cn2ccccc21,97% (active)
14,Nc1ccccc1SSc1ccccc1N,99% (active) and 12% (inactive)
15,CCCCCCCCCCCC[N+](C)(C)C,98% (active) and 97% (active) and 99% (active)
16,CNC(=O)OCc1c(COC(=O)NC)c(C)n(-c2ccc(Cl)c(Cl)c2)c1C,23% (inactive)
17,[O-]c1c2cc(-[n+]3c(-c4ccccc4)cc(-c4ccccc4)cc3-c3ccccc3)cc1COCCOCCOCCOCCOC2,20% (inactive)
18,C[Si](C)(C)Cc1ccccc1C(=O)O,38% (inactive)

# Same assay, conditions: S. cerevisiae sgs1 mgt1 strain, at 50.0 µM, stronger effect = higher value
row,SMILES,growth inhibition
1,COc1ccc(/C=C2\CCc3ccccc3C2=O)cc1OC,84.8% (active)
2,CC(C)c1ccc(O)c(=O)cc1,93.5% (active) and 94% (active) and 93% (active)
3,O=Cc1ccccc1B(O)O,98.9% (active)
4,OCC(O)C(O)C(O)C(O)c1nc2ccccc2[nH]1 (stereo not given),2% (inactive) [middle of 5 runs]
5,CC(=O)CC[N+](C)(C)C,-30.9% (inactive)
6,O=C(O)[C@H]1[C@@H](C2CCCCC2)O[C@@H](C2CCCCC2)O[C@H]1C(F)(F)F,85.5% (active)
7,CN(NC(=O)/C(=C/C=C/c1ccccc1)NC(=O)c1ccccc1)C1=C(Cl)C(=O)[N+](c2ccccc2)=CC1,79.8% (active)
8,CCCCOc1ccc(Nc2c3ccccc3nc3ccccc23)cc1,91.3% (active)
9,N#C/C(=C1C=C/C(=N\O)C(Cl)=C\1)c1ccccc1,40.1% (inactive)
10,COc1ccc(C(=O)OCCc2ccccc2)cc1,6.8% (inactive)
11,Cc1c2ccncc2c(C)c2c1oc1ccccc12,44.8% (inactive)
12,CCCC#CCOC(=O)c1cc([N+](=O)[O-])cc([N+](=O)[O-])c1,99.7% (active)
13,Nc1nc(Nc2ccccc2)nc(Nc2ccccc2)n1,94% (active)
14,COc1ccc(/C=C2\S/C(=N/Nc3nc(-c4ccccc4)cs3)NC2=O)cc1OC,95.7% (active)
15,CCCCCCCCCCCC[N+](C)(C)Cc1ccccc1 (tested in a mixture with another compound),99.7% (active) and 99.8% (active) and 99.5% (active)
16,CC(O)CN1C(=O)c2cccc3cc([N+](=O)[O-])cc(c23)C1=O (stereo not given),58% (inactive)
17,Cc1cc(SC#N)ccc1O,95.2% (active) and 85.7% (active) and 75% (active)

row,SMILES,growth inhibition
1,Cn1c(COc2ccc(/C=N/NC(=O)CCC(=O)N/N=C/c3ccc(OCc4c[n+]5ccccc5n4C)cc3)cc2)c[n+]2ccccc12,63.4% (inactive)
2,COC1=C(N=[N+]=[N-])C(=O)c2ncccc2C1=O,82.3% (active)
3,CCN(CC)c1ccc(N=Nc2cc(S(=O)(=O)O)ccc2O)c(O)c1,66.1% (inactive)
4,O=C1C(C(O)(C(F)(F)F)C(F)(F)F)CCC1C(O)(C(F)(F)F)C(F)(F)F (stereo not given),67.3% (inactive)
5,CN(C)CCNC(=O)c1cccc2nc3c(ccc4ccccc43)nc12,40.2% (inactive)
6,O=S(=O)(CCC[C@H]1[C@@H](CCOCc2ccccc2)C2CCCN1O2)c1ccccc1 (stereo not given in full),-23.6% (inactive)
7,CCC(C)/C(C)=N/NC(N)=O (stereo not given),36.9% (inactive)
8,Nc1c([N+](=O)[O-])cc2c3c(cccc13)CC2,52.5% (inactive)
9,CC1=Cc2ccc(C)cc2C(=O)C1=O,99.3% (active)
10,C=Cc1c(C)c(O)cc2c1-c1ccc(O)c(C)c1CC2,-18.5% (inactive)
11,NCC(O)CSCc1ccc(Cl)cc1 (stereo not given),31% (inactive)
12,C[n+]1c(-c2ccc(NC(=O)c3ccc(C(=O)Nc4ccc(-c5cn6ccccc6[n+]5C)cc4)cc3)cc2)cn2ccccc21,64.5% (inactive)
13,Nc1ccccc1SSc1ccccc1N,99.3% (active)
14,CCCCCCCCCCCC[N+](C)(C)C,49% (inactive) and 92.5% (active) and 48.6% (inactive)
15,CNC(=O)OCc1c(COC(=O)NC)c(C)n(-c2ccc(Cl)c(Cl)c2)c1C,89.5% (active)
16,[O-]c1c2cc(-[n+]3c(-c4ccccc4)cc(-c4ccccc4)cc3-c3ccccc3)cc1COCCOCCOCCOCCOC2,31.6% (inactive)
17,C[Si](C)(C)Cc1ccccc1C(=O)O,97.4% (active)
